From PubChem BioAssay
M1 PAM – human CHRM1 positive allosteric modulation; P11229; AID 588819; activation, % at 3 µM; CHO-K1 hM1, Fluo-8 calcium fluorescence, ACh EC20; 0% = ACh EC20, 100% = maximal ACh; 360,000 compounds, 0.088% hits; in the data active means activation above about 19%, passing the limit was not always enough
Target sequence (P11229 whole entry, looked up): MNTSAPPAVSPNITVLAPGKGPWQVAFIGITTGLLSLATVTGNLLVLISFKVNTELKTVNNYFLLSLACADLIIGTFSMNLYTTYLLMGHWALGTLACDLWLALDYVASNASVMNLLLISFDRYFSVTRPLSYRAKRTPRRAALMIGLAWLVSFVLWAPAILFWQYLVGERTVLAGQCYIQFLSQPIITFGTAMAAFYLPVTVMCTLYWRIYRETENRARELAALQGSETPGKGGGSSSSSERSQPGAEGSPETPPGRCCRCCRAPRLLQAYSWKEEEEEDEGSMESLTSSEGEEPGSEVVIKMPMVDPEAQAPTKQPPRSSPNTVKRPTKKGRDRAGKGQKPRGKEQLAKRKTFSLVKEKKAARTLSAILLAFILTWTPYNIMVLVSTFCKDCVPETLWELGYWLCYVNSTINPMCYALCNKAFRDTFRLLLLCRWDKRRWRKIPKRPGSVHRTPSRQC
M1 PAM parental – counter-screen for M1 PAMs: effect in parental CHO-K1 cells | ATP EC20, Fluo-8 calcium fluorescence; 0% at ATP EC20, 100% at ATP max | activation, % at 3 µM | 360,000 compounds, 0.02% hits | AID 602247;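 active means activation above the run cutoff, the mean activation of all test compounds plus 3 SD, cut at about 40% in these data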;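 further: peak over basal fluorescence ratio in a 140 s read after ATP addition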
M1 ag parental – M1 agonist counterscreen hit in parental CHO-K1 cells | Fluo-8 calcium fluorescence; scaled to maximal ATP response, vehicle zero | activation, % at 3 µM | 360,000 compounds, 0.48% hits | AID 602248; in the data active means activation above about 15%;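 further: untransfected CHO-K1 host cells lacking M1 receptor as counterscreen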
M1 ag – agonists of human M1 muscarinic receptor. P11229. CHO-K1 hM1, Fluo-8 calcium fluorescence, agonist mode; 0% DMSO, 100% acetylcholine EC100. activation, % at 3 µM. 360,000 compounds, 0.33% hits. AID 588814;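 active means activation above the run's mean compound activation plus 3 SD, cut at about 16% in these data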;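 further: peak over basal fluorescence ratio within a 140 s kinetic read after compound addition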
CHRM1 antagonist – blocks human M1 muscarinic receptor. P11229. CHO-K1 hM1, Fluo-8 calcium fluorescence, ACh EC80 antagonist. inhibition, % at 3 µM. 360,000 compounds, 1.3% hits. AID 588852;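 active means percent inhibition above its own plate's cutoff, namely the mean of that plate's compound wells plus 3 SD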;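 further: peak over basal fluorescence ratio during 140 s after agonist addition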
CHO-K1 Ca antag – M1 antagonist counterscreen hit in parental CHO-K1 cells | ATP-induced calcium, Fluo-8 fluorescence | 360,000 compounds, 0.6% hits | AID 602250 | inhibition, % at 3 µM;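 active means inhibition above a per-plate cutoff, the plate's mean sample inhibition plus 3 SD, cut at about 24% in these data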
Each line names hits and unclear results; the compound was inactive in the other large screens. Most compounds without a hit are left out; they make up all but 2.3% or so of the library.

Cc1ccc(NC(=O)COc2cccc(C)c2C)cc1S(=O)(=O)N1CCCCCC1	none
CC(SCc1ccccc1)C(=O)Nc1ccc(F)cc1 (centres undefined)	none
CC(=O)Cn1c(N2CCC(Cc3ccccc3)CC2)nc2c1c(=O)[nH]c(=O)n2C	M1 PAM 22
CN1CCS/C1=C/C=C1/SC(=S)N(Cc2ccccc2)C1=O	none
COc1cc(CN2CC(=O)N(c3ccccc3Cl)C2=S)cc(OC)c1OC	M1 ag parental 19, CHRM1 antagonist 34
N#CC1=C2SCN(Cc3ccccc3)CN2C(=O)CC1c1cccs1 (centres undefined)	CHO-K1 Ca antag 27.0
OC(CNCCNc1ncccc1C(F)(F)F)Cn1ccc2ccccc21 (centres undefined)	M1 ag 20
CCc1ccc(N2C(=O)CN(Cc3cccs3)C2=S)cc1	none
CC[C@]12c3[nH]c4cc(-c5ccco5)ccc4c3CCN1C(=O)[C@@H](CC(=O)NCCCN(C)C)C[C@@H]2C(=O)N1CCN(C(=O)C2CC2)CC1	CHRM1 antagonist 21
Cc1ccc(S(=O)(=O)N2CCCCC2)cc1C(=O)NCCCN1CCOCC1	none
CCCc1nc(Cl)c(C#N)c2c1CCCC2	M1 ag 22
Cc1ccccc1C(OCC(O)CN1CCN(CCO)CC1)c1ccccc1 (centres undefined)	none
NC(=O)c1cc[n+](Cc2ccccc2Cl)cc1	none
CCOC(=O)N1CCN(c2nc(-c3ccco3)cc(C(F)(F)F)n2)CC1	none
O=C(C1CCN(S(=O)(=O)c2cccc3nsnc23)CC1)N1CCn2c1nc1ccccc12	M1 ag 17
CC(C)(C)C1CCC2(CC1)C(C#N)=C(SCC(=O)Nc1ccccc1)NC(=O)C2C#N (centres undefined)	CHO-K1 Ca antag 27.3
CN(c1ccccc1)S(=O)(=O)c1cccc(NC(=O)CN2CCCc3ccccc32)c1	M1 ag parental 15
CCN1CCc2[nH]c3ccccc3c2C1	none
COC(=O)c1cc2sccc2n1Cc1nc(-c2ccc(OC)cc2)oc1C	none
CCCCNc1c(-c2ccc(SC(C)CC)c(OC)c2)nc2ccc(C)cn12 (centres undefined)	CHRM1 antagonist 43.9
CCc1ccc(OCC(=O)Nc2ccc3oc(=O)ccc3c2)cc1	none
CC(C)(C)OC(=O)N1CCC(C(=O)Nc2cccc(C(=O)NC3CC3)c2)CC1	none
O=C(CCCCCn1c(=S)[nH]c2ccc(N3CCOCC3)cc2c1=O)NC1CCN(Cc2ccccc2)CC1	CHRM1 antagonist 50.1
CC12CN3CC(C)(CN(C1)C3c1ccccc1)C2O (centres undefined)	none
COc1ccc(C2c3[nH]c4ccccc4c3CCN2C(=O)c2cn3ccccc3n2)c(F)c1 (centres undefined)	CHO-K1 Ca antag 27
Cc1cn([C@H]2C[C@H](O)[C@@H](/C=C/C(=O)NCc3ccc4c(c3)OCO4)O2)c(=O)[nH]c1=O	none
O=C(Nc1ccc(N2CCN(C(=O)c3ccccc3)CC2)c(Cl)c1)c1ccc(Br)o1	none
O=C(CCCN1C(=O)/C(=C/c2cccs2)SC1=S)Nc1cccc(O)c1	CHRM1 antagonist 25
COc1ccccc1C(=O)NC(CCSC)C(=O)NCCCSc1ccccc1 (centres undefined)	none
Cc1nn(-c2ccccc2)c(Cl)c1C(=O)NNC(=O)c1ccccc1O	none
COc1ccc(S(=O)(=O)N(C)c2ccc(C(=O)N3CCC(C(N)=O)CC3)cc2)cc1OC	CHO-K1 Ca antag 25
CCCN(CCC)CCCNc1ccc(C(=O)Nc2cccc(OC)c2)cc1[N+](=O)[O-]	CHRM1 antagonist 40
ON(CCc1ccccn1)CCc1ccccn1	none
COc1cccc(N/C(N)=N/c2nc(C(F)(F)F)cc(=O)[nH]2)c1	M1 ag parental 18
O=c1/c(=C/c2cccc3ccccc23)sc2ncnn12	CHO-K1 Ca antag 28
CNC(=O)Nc1cccc(-c2ccnc(C)n2)c1	M1 ag parental 20
CCC1(c2ccc(F)cc2)NC(=O)N(CC(=O)Nc2ccc(N3CCCCC3)cc2)C1=O (centres undefined)	M1 ag 17
CC1CN(c2nc3c(c(=O)n(C)c(=O)n3C)n2Cc2c(F)cccc2Cl)CC(C)O1 (centres undefined)	M1 ag 18.4
CCOC(=O)c1ccc(NC(=O)c2ccc(CN3CCc4ccccc4C3)cc2)cc1	none
CC(C)c1cccc(OCC(=O)Nc2ccc(S(=O)(=O)Nc3ccccn3)cc2)c1	none
CC(C)(C)NC(=S)NCc1ccncc1	none
CCCCN1C(=N)N([C@@H](C)CN2CCC[C@H]2CN2C(N)=NC[C@@H]2Cc2ccccc2)C[C@H]1Cc1ccccc1	CHRM1 antagonist 93.8
CCCCN(CC)CCNC(=O)c1cc2c(-c3ccccc3F)nn(C)c2s1	M1 PAM 27.8
CCn1c(=O)c(-c2cc(=O)[nH][nH]2)c(O)c2ccccc21	none
O=C(CCC(=O)N1CCN(c2ccc(F)cc2)CC1)N1CCN(c2ccc(F)cc2)CC1	none
CN(C)c1nc(N)c2nccnc2n1	none
O=c1[nH]c2ccccc2n1CCCN1CCCCC1	M1 ag 21
COc1ccc(C)cc1NC(=O)CSc1nnc2ccc(-c3ccncc3)nn12	CHRM1 antagonist 28
CCn1c(SCc2ccc(C(=O)Nc3cc(C)cc(C)c3)cc2)nnc1-c1ccncc1	CHRM1 antagonist 31
O=C(O)c1ccc2c(=O)n(-c3ccc(F)cc3)c(=S)[nH]c2c1	CHRM1 antagonist 38
O=C(c1cc(COc2ccccc2)on1)N1CCCC(CN2CCOCC2)C1 (centres undefined)	none
CCn1c(SCC(=O)Nc2cccc(C)c2)nc2c(c1=O)SC(C)C2 (centres undefined)	CHO-K1 Ca antag 35
Cc1ccccc1OCC(=O)NCC(c1ccco1)N1CCCCC1 (centres undefined)	CHRM1 antagonist 28
O=C(N/N=C/c1ccccc1F)c1ccc(COc2ccccc2Cl)o1	none
CN1CCN(c2ccc3sc(-n4ccc5ccccc54)nc3c2)CC1	none
COc1ccc(C(C(=O)NCc2ccccc2)N(Cc2ccco2)C(=O)c2snc(C(N)=O)c2N)cc1 (centres undefined)	CHRM1 antagonist 33
N#Cc1ccc(NC(=O)Nc2cccc(C#N)c2)cc1	M1 ag parental 18, CHO-K1 Ca antag 31
CN1CCN(c2ncnc3c2ncn3[C@H]2CN(Cc3ccc(F)cc3)C[C@@H](CO)O2)CC1	CHO-K1 Ca antag 25.1
